Data published in PubChem BioAssay AID1861 (The Scripps Research Institute Molecular Screening Center, 2009).
Out of some 290,000 compounds screened, about 3,100 (1.1%) were called active. The full list was thinned out, with actives kept by preference. Values without a mark were called inactive. Rule as the data show it: active = inhibition above about 16% (passing the limit was not always enough); inactive = the rest.

Target: Neuropeptides B/W receptor type 1 (Homo sapiens) (UniProt P48145)
Assay: GPR7 receptor antagonists, primary screen, cell-based, fluorescence, single concentration (AID 1861);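 also: cells stimulated with the agonist NPW; 0% = agonist with vehicle and 100% = vehicle without agonist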
Conditions: GPR7-expressing cells, fluorescence antagonist assay; at 4.4 µM; active compounds read high

Neuropeptides B/W receptor type 1 (Homo sapiens), sequence (P48145 whole entry, looked up): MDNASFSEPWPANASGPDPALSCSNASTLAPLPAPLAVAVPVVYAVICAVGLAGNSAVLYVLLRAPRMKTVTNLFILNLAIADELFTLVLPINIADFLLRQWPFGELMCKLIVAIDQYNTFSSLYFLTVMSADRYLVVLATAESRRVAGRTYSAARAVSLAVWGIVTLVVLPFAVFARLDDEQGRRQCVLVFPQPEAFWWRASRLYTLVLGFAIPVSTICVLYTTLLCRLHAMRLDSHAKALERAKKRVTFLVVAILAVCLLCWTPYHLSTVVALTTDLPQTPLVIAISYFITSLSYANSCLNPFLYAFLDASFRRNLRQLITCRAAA

Structure (SMILES) | inhibition
Oc1ccccc1CNc1ncc(Br)cc1Br | -17.9%
CC(C)c1ccc(C(=O)OC2CCOC2=O)cc1 (configuration not stated) | -10.7%
CN(C)S(=O)(=O)c1ccc(C(=O)NCCN=C2NS(=O)(=O)c3ccccc32)cc1 | -2.36%
Cc1cccc2c1N(CC(=O)OC(C)C)C(=O)C2=O | -5.53%
CCC(C)c1ccccc1NC(=O)CN(C)CC(=O)Nc1ccccc1SC (configuration not stated) | 31.4% (active)
CCc1ccc(C(=O)OCC(=O)Nc2cccc(S(=O)(=O)NC3=NCCCCC3)c2)cc1 | 11.6%
O=C(Nc1ccc2c(c1)OCO2)C1CC(c2c(F)cccc2Cl)=NO1 (configuration not stated) | 29% (active)
COc1cccc(C2CC(c3ccccc3)=NN2S(=O)(=O)c2ccccc2)c1OC (configuration not stated) | 19.8% (active)
Cc1ccccc1CN1C[C@@H]2C[C@@H](c3cn(C)nc3-c3ccccc3)N3CCC[C@@]23C1=O | 25.5% (active)
Cc1cc(-n2nc(C)cc2C)n2nc(C)c(-c3ccccc3)c2n1 | -6.35%
Cc1cccc(N2CCN(C(=O)c3cc4c(=O)[nH]c5ccccc5c4n3C)CC2)c1C | -11.3%
COc1ccccc1OCCOc1ccc(/C=C2\C(=N)N3N=C(C)SC3=NC2=O)cc1 | 21%
COC(=O)c1ccc(C(=O)NC2CC(C)(C)Cc3c2cnn3-c2ccc(F)cc2)nc1 (configuration not stated) | 18.2%
Cc1ccc(NC(=S)N(Cc2ccco2)C(C)c2cccs2)cc1 (configuration not stated) | -21.7%
CSc1nc2ccc(NC(=O)c3c(F)cccc3F)cc2s1 | -5.74%
COc1ccccc1N(C(=O)Cn1nnc2ccccc21)C(C(=O)NCc1ccco1)c1ccc(C)o1 (configuration not stated) | 27% (active)
COc1ccc(Nc2ncc(F)c(N3CCOCC3)n2)cc1 | -9.42%
O=C(COC(=O)c1cccs1)Nc1ccccc1Cl | -12.8%
Cc1cccc(NS(=O)(=O)c2ccc([N+](=O)[O-])cc2)n1 | 17.4%
COc1cccc(C(C(=O)NC2CCCC2)N(C(=O)c2ccco2)c2cccc(C(C)=O)c2)c1OC (configuration not stated) | 2.78%
CC(=O)N1CCN(c2ccccc2NC(=S)NC(=O)c2cc3ccccc3o2)CC1 | -12.1%
O=C(NCc1ccc2c(c1)OCO2)c1cc(F)c(F)cc1Cl | -4.33%
O=C1CCCN2N=C(SCC(=O)Nc3ccc(Br)cc3)SC2=N1 | 4.5%

Structure (SMILES) | inhibition
CCNC(=O)c1cnn(-c2ccccc2)c1-c1ccccc1 | -4.37%
O=C(CN(Cc1ccc(Br)cc1)S(=O)(=O)c1ccccc1)NCc1ccncc1 | 5.84%
O=C(/C=C/Sc1ncn[nH]1)c1ccc(Cl)cc1 | 4.91%
CCCC(=O)N1CCc2[nH]c3ccccc3c2C1 | 1.42%
CCCNC(=O)C(=O)Nc1cc2c3c(c1)CCC(=O)N3CCC2 | -11.2%
COc1cc(C(=O)NCc2cc3cc(Cl)ccc3n2C)cc(OC)c1OC | -5.99%
CC1C(=O)Nc2ccccc2N1C(=O)c1ccc(F)cc1F (configuration not stated) | -4.79%
O=C1CN(C(=O)c2ccccc2F)C(c2ccc(F)cc2)c2cc(F)ccc2N1 (configuration not stated) | -1.3%
CC(Oc1cccc(Cl)c1)C(=O)NC1CC(C)(C)NC(C)(C)C1 (configuration not stated) | -7.54%
Cn1c(Nc2ccccc2)cc(=O)n(C)c1=O | 19.8%
CC(=O)Nc1ccc(Oc2ccc3c(c2)C(=O)NC3=O)cc1 | 7.14%
COc1ccc(N2C(=O)c3ccccc3NC2c2ccc(OC)c(CN3CCOCC3)c2)cc1 (configuration not stated) | -11.4%
Cc1nn(C)cc1S(=O)(=O)N1CCN(c2ccc(F)cc2)CC1 | -4.94%
Cc1cccc(NC(=O)C(C)SCc2ccccc2)c1 (configuration not stated) | -8.07%
Oc1cccc(/C=N/Nc2ccc(Cl)nn2)c1O | 43.7% (active)
CCOc1cc2[nH]c(=S)n(Cc3ccc(C(=O)N4CCN(C)CC4)cc3)c(=O)c2cc1OCC | 2.37%
Cc1ccccc1N1CC(C(=O)Nc2ccc3c(c2)OCO3)CC1=O (configuration not stated) | -9.07%
O=C(Nc1ccc(Br)cc1F)C1CC(=O)N(C2CCCCC2)C1 (configuration not stated) | -3.95%
CNS(=O)(=O)c1cccc(C(=O)NCC2CCCCC2)c1 | 5.35%
CCc1ccc(NC(=O)CN2C(=O)COc3ccc(S(=O)(=O)N4CCCC4)cc32)cc1 | -5.64%
COc1ccccc1CNC(=O)c1ccc(N(C)S(=O)(=O)c2ccc(C)cc2)cc1 | -3.56%
NC(=O)C1CCN(C(=O)/C(=C/c2ccco2)NC(=O)c2ccccc2)CC1 | -7.3%
O=c1cc(CSc2ccccn2)nc(N2CCN(c3ccccc3)CC2)[nH]1 | -6.4%

Structure (SMILES) | inhibition
CC(=O)N(CCCN(C)C)c1nc2ccc(C)cc2s1 | -10.8%
COc1cccc(OC)c1C(=O)NC(=S)Nc1ccc(N2CCOCC2)c(Cl)c1 | -6.83%
COc1ccc(S(=O)(=O)Nc2cccnc2)c(Cl)c1Cl | 4.69%
O=C(NCCCNc1ccc([N+](=O)[O-])cc1Cl)c1ccccc1F | 5.46%
COc1ccc(C2Nc3ccccc3C(=O)N2c2ccc(F)cc2)cc1Cn1nnc2ccccc21 (configuration not stated) | -1.83%
O=C(OCN1C(=O)c2ccccc2C1=O)/C(=C\c1ccco1)NC(=O)c1ccccc1 | 19% (active)
Cc1ccc(CNC(=O)C2CCN(S(=O)(=O)c3ccc4nc5c(c(C(=O)O)c4c3)CC(C)CC5)CC2)cc1 (configuration not stated) | 27.2% (active)
COc1ccc(C2CC(=O)Nc3cc(C)c(C)cc32)c(OC)c1OC (configuration not stated) | -2.76%
O=C(O)c1ccc(S(=O)(=O)N2CCOCC2)o1 | 1.56%
COc1ccc(C)cc1NC(=O)NCCCCc1ccccc1 | 28.4% (active)
O=C1OC(OC(=O)c2ccccc2Br)C(N2CCOCC2)=C1Cl (configuration not stated) | -8.99%
CCn1c(COc2ccccc2)nnc1SCC(=O)NCc1ccco1 | 3.08%
COCCNC(=O)C(c1ccc(C)o1)N(Cc1ccccc1)C(=O)Cn1nnc2ccccc21 (configuration not stated) | -3%
O=C(OCC1O[C@@H](OC(=O)c2cc(O)c(O)c(O)c2)[C@@H](OC(=O)c2cc(O)c(O)c(O)c2)[C@@H](OC(=O)c2cc(O)c(O)c(O)c2)[C@@H]1OC(=O)c1cc(O)c(O)c(O)c1)c1cc(O)c(O)c(O)c1 (some centres not stated) | -5.26%
O=C(Cn1cnc2ccccc21)Nc1ccccc1-c1ccccc1 | -5.35%
CC1CCCN(CCCNC(=O)CN2C(=O)COc3ccc(S(=O)(=O)N4CCOCC4)cc32)C1 (configuration not stated) | -10.9%
O=C(CN1C(=O)/C(=C/c2ccccc2F)Sc2ccccc21)NCc1cccnc1 | 40.7% (active)
Cc1ccc(CNCc2ccc3c(c2)OCO3)c(C)c1 | -3.64%
CCC1CCCCN1C(=S)Nc1ccc(S(=O)(=O)Nc2ncccn2)cc1 (configuration not stated) | -0.2%
COc1cccc(N2CCN(c3ccc4nnc(CCC(=O)N5CCN(C)CC5)n4n3)CC2)c1 | -14.2%
CSc1ccccc1NC(=O)CN(C)CC(=O)Nc1cccc(Br)c1 | 3.51%
CC(=O)NCCC(=O)Nc1nc(-c2ccc3c(c2)OCCO3)cs1 | 21.3%
Cc1cc(C)cc(NC(=O)C2CCCN(S(=O)(=O)c3ccc4[nH]c(=O)ccc4c3)C2)c1 (configuration not stated) | -6.12%

Structure (SMILES) | inhibition
COc1ccc(C(=O)N2CCc3cc(OC)c(OC)cc3C2c2cccc([N+](=O)[O-])c2)cc1 (configuration not stated) | -1.43%
CCOc1ccc(NC(=S)N2CCC(NC(=O)c3ccccc3)CC2)cc1 | -6.68%
Cc1ccc2nc(Nc3ccccc3)cc(C)c2c1 | -2.1%
COc1ccc(C2CC(=O)NC(=O)C2)cc1 | 23%
CS(=O)(=O)N(CC(O)Cn1c2ccccc2c2ccccc21)c1cccc2ccccc12 (configuration not stated) | 29% (active)
CC(=O)Oc1ccc2c(=O)oc(-c3ccc([N+](=O)[O-])cc3)nc2c1 | -20.8%
CCOc1ccc(NC(=O)CCNC(=O)c2ccc(Br)cc2)cc1 | -13.4%
O=[N+]([O-])c1ccccc1S(=O)(=O)Nc1cccc2cccnc12 | -12.1%
COc1ccc(C(CCNCc2ccccc2F)c2ccc(F)cc2)cc1 (configuration not stated) | 27.6% (active)
CSc1ccccc1NC(=O)CN(C)CC(=O)Nc1ccc(Cl)cc1[N+](=O)[O-] | 12.5%
Cc1ccc(NC(=S)N(CCCN2CCC(C)CC2)Cc2ccco2)cc1 | 26.8% (active)
Cc1cc(OC(C)C(=O)NC2CC(C)(C)NC(C)(C)C2)c2c(C)cc(=O)oc2c1 (configuration not stated) | 27.1% (active)
COc1cccc(NC(=O)CN2CCN(c3nc(-c4cccc(OC)c4)cs3)CC2)c1 | -9.85%
Cc1cccc(Oc2c([N+](=O)[O-])c(=O)n(C)c3ccccc23)c1 | -3.17%
Cc1nn(CC(=O)NCC2CCCO2)c(=O)c2cc3ccccc3n12 (configuration not stated) | 2.04%
CCCCCCCCCCOC(=O)Cn1c(COc2cccc(OC)c2)[n+](C)c2ccccc21 | 65% (active)
CCc1nc2ccc(C(=O)N3CCN(c4cccc(Cl)c4)CC3)cc2nc1CC | -5.19%
CC(C(=O)N1CCN(c2ccccc2F)CC1)c1ccc([N+](=O)[O-])cc1 (configuration not stated) | 35.6% (active)
N=c1n(CCc2ccccc2)c2ccccc2n1Cc1ccccc1F | 21.8% (active)
C[C@H](NC(=O)C1CC(=O)N(c2ccc3c(c2)OCO3)C1)C(=O)NCc1ccco1 (some centres not stated) | 1.22%
C=CCC1(CC=C)CCCN1C(=O)c1cc(COc2ccc(-n3cncn3)cc2)on1 | 29.1% (active)
O=C(CSc1nnc(-c2ccco2)o1)NCC(=O)c1ccccc1 | 37.5% (active)
COc1ccc(C2=NN(C(=O)c3ccccc3C(=O)O)C(c3ccccc3O)C2)cc1 (configuration not stated) | 1.53%
